{"source": "paper PMC8769072", "about": "“Proteome‐scale mapping of binding sites in the unstructured regions of the human proteome” (Molecular Systems Biology, 2022)", "data": [{"target": "YAP1 169-207, P46937", "sequence (P46937 169-207)": "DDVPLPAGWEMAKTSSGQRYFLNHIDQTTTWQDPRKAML", "values": [{"binder": "SPPAYHMHVFDRPYPL", "note": "[CUEDC1, Q9NWM3]", "selected by phage display": "confidence 3 (active)"}, {"binder": "SPSQYINEENLPVYPD", "note": "[KNL1, Q8NG31]", "selected by phage display": "confidence 2 (active)"}, {"binder": "GSPMVPSYETSVSPQA", "note": "[PIKFYVE, Q9Y2I7]", "selected by phage display": "confidence 2 (active)"}, {"binder": "SLDALKVFDGIPPPYD", "note": "[RPL13AP3, Q6NVV1]", "selected by phage display": "confidence 2 (active)"}, {"binder": "APPPPGYHQNGVIRNQ", "note": "[MYO1E, Q12965]", "selected by phage display": "confidence 3 (active)"}, {"binder": "TPRSSVELPPYSGTVL", "note": "[USP10, Q14694]", "selected by phage display": "confidence 2 (active)"}, {"binder": "MPPPGYPHIPQALSTP", "note": "[FOXJ3, Q9UPW0]", "selected by phage display": "confidence 4 (active)"}, {"binder": "AYPPSYPSAMSPTHHL", "note": "[FNDC3B, Q53EP0]", "selected by phage display": "confidence 2 (active)"}, {"binder": "PTMTPPPYLPGPNASP", "note": "[FOXI1, Q12951]", "selected by phage display": "confidence 4 (active)"}, {"binder": "SPQLPQYPGLQQAQTM", "note": "[MED12L, Q86YW9]", "selected by phage display": "confidence 3 (active)"}, {"binder": "AEFQPPYFPPPYPQPP", "note": "[TFAP2E, Q6VUC0]", "selected by phage display": "confidence 2 (active)"}, {"binder": "LQEQQQQQMHLQPPSY", "note": "[TRERF1, Q96PN7]", "selected by phage display": "confidence 2 (active)"}, {"binder": "HQQPPPYPLMHHQMPP", "note": "[SMARCC1, Q92922]", "selected by phage display": "confidence 3 (active)"}, {"binder": "QALPDYSLGPHYTSQK", "note": "[CSRNP1, Q96S65]", "selected by phage display": "confidence 2 (active)"}, {"binder": "EYEKLPAYLATSPIPT", "note": "[LPIN2, Q92539]", "selected by phage display": "confidence 3 (active)"}, {"binder": "ASEVGSPPSYSEALLD", "note": "[LDLRAD3, Q86YD5]", "selected by phage display": "confidence 3 (active)"}, {"binder": "MGDLPPYPERPAQQPP", "note": "[RSPH6A, Q9H0K4]", "selected by phage display": "confidence 2 (active)"}, {"binder": "EAPPPYSPIGDDVQLL", "note": "[ARHGAP5, Q13017]", "selected by phage display": "confidence 3 (active)"}, {"binder": "ESLPSYLESSRVNTPV", "note": "[ANK3, Q12955]", "selected by phage display": "confidence 4 (active)"}, {"binder": "PPPSYAATIASKLAIH", "note": "[KLF5, Q13887]", "selected by phage display": "confidence 3 (active)"}]}, {"target": "YES1 90-152, P07947", "sequence (P07947 90-152)": "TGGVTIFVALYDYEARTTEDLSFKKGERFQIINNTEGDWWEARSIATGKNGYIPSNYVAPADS", "values": [{"binder": "HSSRELPSRPDGVLHV", "note": "[VWA5B2, Q8N398]", "selected by phage display": "confidence 3 (active)"}, {"binder": "NLRALPLPPRPPATST", "note": "[RNF223, E7ERA6]", "selected by phage display": "confidence 3 (active)"}, {"binder": "SSENPYATIRDLPSLP", "note": "[PEAR1, Q5VY43]", "selected by phage display": "confidence 4 (active)"}, {"binder": "MSGHTLPPLPVPGTNS", "note": "[EPPK1, P58107]", "selected by phage display": "confidence 3 (active)"}, {"binder": "LLPPPPPGAPLPSLPF", "note": "[SOBP, A7XYQ1]", "selected by phage display": "confidence 2 (active)"}, {"binder": "DKPLPVPPTLRDLPPP", "note": "[CBL, P22681]", "selected by phage display": "confidence 4 (active)"}, {"binder": "VDPSKHIRPVPSLPDV", "note": "[VPS54, Q9P1Q0]", "selected by phage display": "confidence 2 (active)"}, {"binder": "VKRTLPSPPPEEAHLP", "note": "[BSN, Q9UPA5]", "selected by phage display": "confidence 3 (active)"}, {"binder": "DMLPALLRPPEPLPTP", "note": "[SLC39A5, Q6ZMH5]", "selected by phage display": "confidence 2 (active)"}, {"binder": "RPLPSPAPPPPQLLEA", "note": "[KIF26A, Q9ULI4]", "selected by phage display": "confidence 2 (active)"}, {"binder": "PQKEGERALPSIPKLA", "note": "[PTK2, Q05397]", "selected by phage display": "confidence 3 (active)"}]}]}
